Results taken from PubChem BioAssay (NCATS).
Where “and” joins values, the source holds several entries; their conditions need not be identical. Equal entries are not always repeated. Results filed as inconclusive are left out. Calls of active or inactive are those of the source. Calls follow the shape of the dose curve; as a rule, active = well fitted cell-killing curve with a large enough effect; inconclusive = small, poorly fitted or top-dose-only effect; inactive = no such curve, though single readings can be large or run the other way. Non-standard residues stand in square brackets, D forms with d. Residues, ends and D or L forms follow the SMILES beside them. *: point of attachment. Sta = CC(C)C[C@H](N)[C@@H](O)CC(=O)O; Isovaleryl = CC(C)CC(=O)*

assay: qHTS of pediatric cancer cell lines to identify multiple opportunities for drug repurposing: Primary screen for Rh41 cells (AID 1347108); conditions: Rh41 rhabdomyosarcoma viability, CellTiter-Glo luminescence, 48 h; series mostly up to 46 µM; activity change, negative = cytotoxic: at the top concentration; also: nearly all actives have a fitted effect of over 70% in size;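 as to activity change, negative = cytotoxic: luminescence drop marks cytotoxic hits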
Source text: Drug repurposing or repositioning has been offered as a strategy for drug development in oncology programs. This approach has special potential for childhood cancers and other rare or orphan diseases, where the expected return on new drug development has been a disincentive to pharmaceuticals. […] In this project we exploit the poly-pharmacology of drugs to discover new indications via phenotypic screening of a panel of 19 well-characterized cell lines derived from solid tumors seen in children and adolescents. The goal is to identify approved drugs with previously unrecognized anticancer properties that has the potential to reveal new mechanisms and biological processes involved in carcinogenesis or drug resistance. We employed a titration-based paradigm (quantitative high-throughput screening or qHTS), where all compounds were tested at multiple concentrations for their effect on cell viability. Concentration-response curves (CRCs) were derived directly from the primary screen, and both potency and efficacy values were used to identify compounds with robust bioactivity profiles. We screened the NIH Chemical Genomics Center (NCGC) Pharmaceutical Collection (NPC) and Mechanism Interrogation Plate (MIPE) small molecule collections of approved and investigational compounds against these cell lines; and measured metabolically active cells after 48 hours of compound treatment as a proxy for cell viability. […] Assay Submitter: Nathalia J. Martinez, National Center for Advancing Translational Sciences, National Institutes of Health, Rockville, MD, USA; email: natalia.martinez@nih.gov Shen, M et al. Quantitative high-throughput phenotypic screening of pediatric cancer cell lines identifies multiple opportunities for drug repurposing. Oncotarget 2017 Dec 19;9(4):4758-4772. PMID 29435139.
The cells were obtained from University of North Carolina (UNC), Pediatric Preclinical Testing Program (PPT), and Coriell Institute (CI). qHTS cell viability assay: Cells were assayed in growth media at a density of 500-1,000 cells/well. Five microliters of cells were dispensed into 1,536-well, white, solid-bottom, TC-treated plates (Greiner Bio One) using a multidrop dispenser and incubated at 37 degrees C, 5% CO2, under a humidified atmosphere for 5 hours. Twenty-three nanoliters of compounds and controls (neutral control DMSO or positive control bortezomib at final concentration of 2.3 µM) were subsequently transferred by Kalypsys pintool. For primary screens, the MIPE collection was tested at 11-point dilutions (final concentrations range from 0.78 nM to 46 µM) and the NPC collection at 8-point dilutions (final concentrations range from 0.59 nM to 46 µM). Compounds tested in follow-up screens were assayed at 11-point dilutions. Cells were incubated for 48 hours, followed by addition of 3 µL of CellTiter-Glo (Promega). After a 15 min incubation at room temperature, samples were analyzed for luminescence intensity using a ViewLux High-throughput CCD imager equipped with clear filters.
Potency is read from the fitted curve at half-maximal effect.

| SMILES | Potency | activity change, negative = cytotoxic |
| --- | --- | --- |
| Oc1ccc(-c2nc(-c3ccc(F)cc3)c(-c3ccncc3)[nH]2)cc1 | 16.6 µM (active) |  |
| CN(c1nccc(=O)[nH]1)C1CCN(c2nc3ccccc3n2Cc2ccc(F)cc2)CC1 |  | 8.66% (inactive) |
| CN(C)c1ccc2nc3ccc(=[N+](C)C)cc-3sc2c1 | 5.9 µM (active) and 6.68 µM (active) |  |
| CCOC(=O)C(C)Oc1cccc2c(=O)n(CC(=O)Nc3ccc4c(c3)OCCO4)ccc12 (stereo not given) |  | 10.3% (inactive) |
| CC(=O)O[C@H]1C(=O)[C@@]2(C)C([C@H](OC(=O)c3ccccc3)[C@]3(O)C[C@H](OC(=O)[C@H](O)[C@@H](NC(=O)c4ccccc4)c4ccccc4)C(C)=C1C3(C)C)[C@]1(OC(C)=O)CO[C@@H]1C[C@@H]2O (stereo not given in full) | 0.0042 µM (active) |  |
| C[C@H](Cc1ccc(O)c(O)c1)[C@@H](C)Cc1ccc(O)c(O)c1 | 11.8 µM (active) |  |
| CC1=C(C(=O)O)N2C(=O)[C@@H](NC(=O)[C@H](N)C3=CCC=CC3)[C@H]2SC1 | inactive |  |
| Cc1nccn1CC1CCc2c(c3ccccc3n2C)C1=O (stereo not given) | inactive |  |
| O=C1NC(=O)C(c2ccccc2[N+](=O)[O-])=C1Nc1ccc(O)c(Cl)c1 |  | 24.9% (inactive) |
| O=C(O)CCNC(=O)c1ccc(N=Nc2ccc(O)c(C(=O)O)c2)cc1 | inactive |  |
| Cn1c(NCCN(CCO)CCCc2ccc([N+](=O)[O-])cc2)cc(=O)n(C)c1=O |  | 5.37% (inactive) |
| O=C(OC1C[C@H]2CC[C@@H](C1)[N+]21CCCC1)C(O)(c1ccccc1)c1ccccc1 (stereo not given in full) |  | 21.3% (inactive) |
| CN1CCC(=C2c3ccccc3CCc3sccc32)CC1 | inactive |  |
| CCN(CC)CCOc1ccc(Nc2ncc3cc(-c4c(Cl)cccc4Cl)c(=O)n(C)c3n2)cc1 | 1.87 µM (active) |  |
| COc1ccccc1N1CCN(CCN(C(=O)C2CCCCC2)c2ccccn2)CC1 |  | 32.9% (inactive) |
| CN(C)CCc1c[nH]c2ccc(Cn3cncn3)cc12 |  | 12.5% (inactive) |
| c1cnc2cc3c(cc2n1)C1CNCC3C1 |  | 31.1% (inactive) |
| Cc1ncc([N+](=O)[O-])n1CC(C)O (stereo not given) | inactive |  |
| c1ccc2[nH]c(-c3cscn3)nc2c1 | inactive |  |
| Nc1ncn([C@H]2C[C@H](O)[C@@H](CO)O2)c(=O)n1 | inactive |  |

| SMILES | Potency | activity change, negative = cytotoxic |
| --- | --- | --- |
| CN(C)[C@@H](CCOc1cccc2ccccc12)c1ccccc1 |  | 21.4% (inactive) |
| CC1(C)CCC(C)(C)c2cc(NC(=O)c3ccc(C(=O)O)cc3)ccc21 |  | 3.32% (inactive) |
| O=C(O)c1cn(-c2ccc(F)cc2)c2cc(N3CCNCC3)c(F)cc2c1=O | inactive |  |
| CC(C)CC(=O)N[C@H](C(=O)N[C@H](C(=O)N[C@@H](CC(C)C)[C@@H](O)CC(=O)N[C@@H](C)C(=O)N[C@@H](CC(C)C)[C@@H](O)CC(=O)O)C(C)C)C(C)C (Isovaleryl-VV[Sta]A[Sta]-OH) |  | 18% (inactive) |
| O=C(O)c1cc(=O)c2c(OCC(O)COc3cccc4oc(C(=O)O)cc(=O)c34)cccc2o1 | inactive |  |
| Cc1cc(=O)c2c(O)c3c(O)cc(=O)c4c3c3c(cc(O)c1c23)C(C)(C)C=4O | 18.7 µM (active) |  |
| Nc1ccc(S(N)(=O)=O)cc1 | inactive |  |
| CCOC(=O)c1c(C)n(C)c2ccc(O)cc12 | inactive |  |
| Nc1ccn([C@@H]2O[C@H](CO)[C@@H](O)C2O)c(=O)n1 (stereo not given in full) |  | 35.1% (inactive) |
| Cc1c(C(=O)NN2CCCCC2)nn(-c2ccc(Cl)cc2Cl)c1-c1ccc(Cl)cc1 | inactive |  |
| NNc1nncc2ccccc12 | inactive |  |
| COc1cc(C(C)=O)ccc1OCCCN1CCC(c2noc3cc(F)ccc23)CC1 |  | -0.486% (inactive) |
| O=C(c1ccccc1)c1ccc2n1CCC2C(=O)O (stereo not given) |  | 23% (inactive) |
| Cc1nc2n(c(=O)c1CCN1CCC(c3noc4cc(F)ccc34)CC1)CCCC2 | inactive |  |
| O=C(CCc1ccc(O)cc1)c1c(O)cc(O)cc1O |  | -14.5% (inactive) |
| O=C(NCC1CCCCN1)c1cc(OCC(F)(F)F)ccc1OCC(F)(F)F (stereo not given) |  | -12.5% (inactive) |
| CN(C)C(=O)COC(=O)Cc1ccc(OC(=O)c2ccc(N=C(N)N)cc2)cc1 | inactive |  |
| CCN(CCO)CCCC(C)Nc1ccnc2cc(Cl)ccc12 (stereo not given) | inactive |  |
| CC(C)C[C@H](NC(=O)[C@H](Cc1ccccc1)NC(=O)c1cnccn1)B(O)O | 0.0296 µM (active) |  |
| CC(C)Oc1ccc2c(=O)c(-c3ccccc3)coc2c1 | inactive |  |
